# The supplement of paper PMC10037445
# Over roughly 2,900 compounds, “NF-kB SEAP reporter activity, fold change vs agonist alone” has its median near 0.99; the highest 2% begin near 2.6. The full list was thinned out, with the highest values kept by preference.
# What was measured:
# RAW-Dual [1] = assay: NF-kB SEAP reporter activity, fold change vs agonist alone; higher = enhanced NF-kB activity
# Outline: (§1)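 RAW-Dual macrophages were seeded in DMEM at 50,000 cells/well in 384-well plates, given 50 nL of library stock by pin tool, and given a PRR agonist 1 h later. Plates were held at 37 °C, 5% CO2 for 20 hours, after which supernatant was read for IRF by QuantiLuc luminescence and for NF-κB by QuantiBlue absorbance at 620 nm. Reporter activity is expressed as fold change over wells that received agonist alone. A well was called cytotoxic when IncuCyte confluency fell below 70% of agonist controls in both mask sets.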
# RAW-Dual [2] = assay: NF-kB SEAP reporter activity, fold change vs agonist alone; cytotoxicity flag (confluency mask): not cytotoxic; higher = enhanced NF-kB activity
# Outline: as §1
# RAW-Dual [3] = assay: NF-kB SEAP reporter activity, fold change vs agonist alone; cytotoxicity flag (confluency mask): cytotoxic (confluency <70% of control); higher = enhanced NF-kB activity
# Outline: as §1
# [4] = library stock concentration (final ~1000-fold dilution): 10 mM, cytotoxicity flag (confluency mask): not cytotoxic, agonist: Imiquimod (TLR7) […]
# [5] = library stock concentration (final ~1000-fold dilution): 10 mM, cytotoxicity flag (confluency mask): not cytotoxic, agonist: MPLA (TLR4) […]
# [6] = agonist: ODN 1826 (TLR9) 0.5 ug/mL
# [7] = agonist: Pam2CSK4 (TLR2/6) 0.1 ug/mL
# [8] = agonist: Pam3CSK4 (TLR2/1) 0.1 ug/mL
# [9] = library stock concentration (final ~1000-fold dilution): 10 mM, cytotoxicity flag (confluency mask): cytotoxic (confluency <70% of control), agonist: Imiquimod (TLR7) […]
# [10] = library stock concentration (final ~1000-fold dilution): 10 mM, cytotoxicity flag (confluency mask): cytotoxic (confluency <70% of control), agonist: MPLA (TLR4) […]
structure (smiles),measurement,setting,value
Cc1nnc(C(C)C)n1C1CC2CCC(C1)N2CCC(NC(=O)C1CCC(F)(F)CC1)c1ccccc1 (centres undefined),NF-kB SEAP reporter activity,RAW-Dual [1]; [4],0.968
same,NF-kB SEAP reporter activity,RAW-Dual [1]; [5],1
Cc1nnc(C(C)C)n1C1CC2CCC(C1)N2CCC(NC(=O)C1CCC(F)(F)CC1)c1ccccc1 (centres undefined) (library stock concentration (final ~1000-fold dilution): 10 mM),NF-kB SEAP reporter activity,RAW-Dual [2]; agonist: LPS (TLR4) 0.1 ug/mL,0.973
same,NF-kB SEAP reporter activity,RAW-Dual [2]; [6],1.04
same,NF-kB SEAP reporter activity,RAW-Dual [2]; [7],1.06
same,NF-kB SEAP reporter activity,RAW-Dual [2]; [8],1.11
O=C(/C=C/c1ccccc1)NC(NC(=S)Nc1ccc(Cl)cc1)C(Cl)(Cl)Cl (centres undefined),NF-kB SEAP reporter activity,RAW-Dual [1]; [9],1.03
same,NF-kB SEAP reporter activity,RAW-Dual [1]; [10],2.18
O=C(/C=C/c1ccccc1)NC(NC(=S)Nc1cccc2cccnc12)C(Cl)(Cl)Cl (centres undefined),NF-kB SEAP reporter activity,RAW-Dual [1]; [4],0.628
same,NF-kB SEAP reporter activity,RAW-Dual [1]; [5],0.833
O=C(/C=C/c1ccccc1)NC(NC(=S)Nc1cccc2cccnc12)C(Cl)(Cl)Cl (centres undefined) (library stock concentration (final ~1000-fold dilution): 10 mM),NF-kB SEAP reporter activity,RAW-Dual [2]; agonist: LPS (TLR4) 0.1 ug/mL,0.779
same,NF-kB SEAP reporter activity,RAW-Dual [2]; [6],0.429
same,NF-kB SEAP reporter activity,RAW-Dual [2]; [7],0.288
same,NF-kB SEAP reporter activity,RAW-Dual [2]; [8],0.388
O=C(NC(NC(=S)Nc1ccc(F)c([N+](=O)[O-])c1)C(Cl)(Cl)Cl)C(c1ccccc1)c1ccccc1 (centres undefined) (library stock concentration (final ~1000-fold dilution): 10 mM),NF-kB SEAP reporter activity,RAW-Dual [3]; agonist: LPS (TLR4) 0.1 ug/mL,0.182
same,NF-kB SEAP reporter activity,RAW-Dual [3]; [6],0.493
same,NF-kB SEAP reporter activity,RAW-Dual [3]; [7],0.146
same,NF-kB SEAP reporter activity,RAW-Dual [3]; [8],0.135
O=C(/C=C/c1ccccc1)NC(NC(=S)Nc1ccc(Cl)cc1)C(Cl)(Cl)Cl (centres undefined) (library stock concentration (final ~1000-fold dilution): 10 mM),NF-kB SEAP reporter activity,RAW-Dual [3]; agonist: LPS (TLR4) 0.1 ug/mL,2.64
same,NF-kB SEAP reporter activity,RAW-Dual [3]; [6],1.22
same,NF-kB SEAP reporter activity,RAW-Dual [3]; [7],0.494
same,NF-kB SEAP reporter activity,RAW-Dual [3]; [8],0.809
O=C(NC(NC(=S)Nc1ccc(F)c([N+](=O)[O-])c1)C(Cl)(Cl)Cl)C(c1ccccc1)c1ccccc1 (centres undefined),NF-kB SEAP reporter activity,RAW-Dual [1]; [9],0.707
same,NF-kB SEAP reporter activity,RAW-Dual [1]; [10],0.521
Cc1cc2c(C(=O)NCC(C)c3ccccc3)c(O)c(O)cc2c(O)c1-c1c(C)cc2c(C(=O)NCC(C)c3ccccc3)c(O)c(O)cc2c1O (centres undefined),NF-kB SEAP reporter activity,RAW-Dual [1]; [4],1.84
same,NF-kB SEAP reporter activity,RAW-Dual [1]; [5],2.27
Cc1cc2c(C(=O)NCC(C)c3ccccc3)c(O)c(O)cc2c(O)c1-c1c(C)cc2c(C(=O)NCC(C)c3ccccc3)c(O)c(O)cc2c1O (centres undefined) (library stock concentration (final ~1000-fold dilution): 10 mM),NF-kB SEAP reporter activity,RAW-Dual [2]; agonist: LPS (TLR4) 0.1 ug/mL,4.28
same,NF-kB SEAP reporter activity,RAW-Dual [2]; [6],2.93
same,NF-kB SEAP reporter activity,RAW-Dual [2]; [7],0.803
same,NF-kB SEAP reporter activity,RAW-Dual [2]; [8],1.62
N=C(N)Nc1nc(CSCCC(=N)NS(N)(=O)=O)cs1,NF-kB SEAP reporter activity,RAW-Dual [1]; [4],0.918
same,NF-kB SEAP reporter activity,RAW-Dual [1]; [5],1
N=C(N)Nc1nc(CSCCC(=N)NS(N)(=O)=O)cs1 (library stock concentration (final ~1000-fold dilution): 10 mM),NF-kB SEAP reporter activity,RAW-Dual [2]; agonist: LPS (TLR4) 0.1 ug/mL,1.03
same,NF-kB SEAP reporter activity,RAW-Dual [2]; [6],1.06
same,NF-kB SEAP reporter activity,RAW-Dual [2]; [7],1.25
same,NF-kB SEAP reporter activity,RAW-Dual [2]; [8],1.09
CN1CCCC1CCOC(C)(c1ccccc1)c1ccc(Cl)cc1.O=C(O)/C=C/C(=O)O (centres undefined) (library stock concentration (final ~1000-fold dilution): 10 mM),NF-kB SEAP reporter activity,RAW-Dual [2]; agonist: LPS (TLR4) 0.1 ug/mL,1.32
same,NF-kB SEAP reporter activity,RAW-Dual [2]; [6],0.754
same,NF-kB SEAP reporter activity,RAW-Dual [2]; [7],0.873
same,NF-kB SEAP reporter activity,RAW-Dual [2]; [8],0.64
CN1CCCC1CCOC(C)(c1ccccc1)c1ccc(Cl)cc1.O=C(O)/C=C/C(=O)O (centres undefined),NF-kB SEAP reporter activity,RAW-Dual [1]; [4],1.7
same,NF-kB SEAP reporter activity,RAW-Dual [1]; [5],0.942
O=C(O)CCCN1CCC(OC(c2ccc(Cl)cc2)c2ccccn2)CC1.O=S(=O)(O)c1ccccc1 (centres undefined) (library stock concentration (final ~1000-fold dilution): 10 mM),NF-kB SEAP reporter activity,RAW-Dual [2]; agonist: LPS (TLR4) 0.1 ug/mL,1.04
same,NF-kB SEAP reporter activity,RAW-Dual [2]; [6],1.06
same,NF-kB SEAP reporter activity,RAW-Dual [2]; [7],1.01
same,NF-kB SEAP reporter activity,RAW-Dual [2]; [8],1.17
O=C(O)CCCN1CCC(OC(c2ccc(Cl)cc2)c2ccccn2)CC1.O=S(=O)(O)c1ccccc1 (centres undefined),NF-kB SEAP reporter activity,RAW-Dual [1]; [4],1.08
same,NF-kB SEAP reporter activity,RAW-Dual [1]; [5],1.03
N#CC1CC2CC2N1C(=O)C(N)C12CC3CC(CC(O)(C3)C1)C2.O (centres undefined) (library stock concentration (final ~1000-fold dilution): 10 mM),NF-kB SEAP reporter activity,RAW-Dual [2]; agonist: LPS (TLR4) 0.1 ug/mL,1.27
same,NF-kB SEAP reporter activity,RAW-Dual [2]; [6],1.44
same,NF-kB SEAP reporter activity,RAW-Dual [2]; [7],1.71
same,NF-kB SEAP reporter activity,RAW-Dual [2]; [8],1.75
N#CC1CC2CC2N1C(=O)C(N)C12CC3CC(CC(O)(C3)C1)C2.O (centres undefined),NF-kB SEAP reporter activity,RAW-Dual [1]; [5],1.19
O.c1cnc2c(c1)ccc1cccnc12,NF-kB SEAP reporter activity,RAW-Dual [1]; [4],2.78
same,NF-kB SEAP reporter activity,RAW-Dual [1]; [5],2.1
N#Cc1ncccn1,NF-kB SEAP reporter activity,"RAW-Dual [1]; library stock concentration (final ~1000-fold dilution): 2 mM, cytotoxicity flag (confluency mask): not cytotoxic, agonist: Imiquimod (TLR7) […]",1
same,NF-kB SEAP reporter activity,"RAW-Dual [1]; library stock concentration (final ~1000-fold dilution): 2 mM, cytotoxicity flag (confluency mask): not cytotoxic, agonist: MPLA (TLR4) […]",1
O.c1cnc2c(c1)ccc1cccnc12 (library stock concentration (final ~1000-fold dilution): 10 mM),NF-kB SEAP reporter activity,RAW-Dual [2]; agonist: LPS (TLR4) 0.1 ug/mL,2.48
same,NF-kB SEAP reporter activity,RAW-Dual [2]; [6],1.17
same,NF-kB SEAP reporter activity,RAW-Dual [2]; [7],1.44
same,NF-kB SEAP reporter activity,RAW-Dual [2]; [8],2.06
N#Cc1ncccn1 (library stock concentration (final ~1000-fold dilution): 2 mM),NF-kB SEAP reporter activity,RAW-Dual [2]; agonist: LPS (TLR4) 0.1 ug/mL,1.32
same,NF-kB SEAP reporter activity,RAW-Dual [2]; [6],1.02
same,NF-kB SEAP reporter activity,RAW-Dual [2]; [7],1.09
same,NF-kB SEAP reporter activity,RAW-Dual [2]; [8],1.05
O=C(O)c1ccc(O)c2ncccc12 (library stock concentration (final ~1000-fold dilution): 10 mM),NF-kB SEAP reporter activity,RAW-Dual [2]; agonist: LPS (TLR4) 0.1 ug/mL,1.21
same,NF-kB SEAP reporter activity,RAW-Dual [2]; [6],1.04
same,NF-kB SEAP reporter activity,RAW-Dual [2]; [7],0.998
same,NF-kB SEAP reporter activity,RAW-Dual [2]; [8],1.4
O=C(O)c1ccc(O)c2ncccc12,NF-kB SEAP reporter activity,RAW-Dual [1]; [4],1.05
same,NF-kB SEAP reporter activity,RAW-Dual [1]; [5],1.03
CCn1cc(C(=O)O)c(=O)c2cc(F)c(N3CCN(C)CC3)cc21.CS(=O)(=O)O.O.O (library stock concentration (final ~1000-fold dilution): 10 mM),NF-kB SEAP reporter activity,RAW-Dual [2]; agonist: LPS (TLR4) 0.1 ug/mL,1.38
same,NF-kB SEAP reporter activity,RAW-Dual [2]; [6],0.867
same,NF-kB SEAP reporter activity,RAW-Dual [2]; [7],1.01
same,NF-kB SEAP reporter activity,RAW-Dual [2]; [8],1.01
CCn1cc(C(=O)O)c(=O)c2cc(F)c(N3CCN(C)CC3)cc21.CS(=O)(=O)O.O.O,NF-kB SEAP reporter activity,RAW-Dual [1]; [4],0.752
same,NF-kB SEAP reporter activity,RAW-Dual [1]; [5],0.814
Cl.Cl.OC(CN1CCN(c2cccc(Cl)c2)CC1)C(c1ccccc1)c1ccccc1 (centres undefined),NF-kB SEAP reporter activity,RAW-Dual [1]; [4],1.33
same,NF-kB SEAP reporter activity,RAW-Dual [1]; [5],1.04
Cl.Cl.OC(CN1CCN(c2cccc(Cl)c2)CC1)C(c1ccccc1)c1ccccc1 (centres undefined) (library stock concentration (final ~1000-fold dilution): 10 mM),NF-kB SEAP reporter activity,RAW-Dual [2]; agonist: LPS (TLR4) 0.1 ug/mL,0.841
same,NF-kB SEAP reporter activity,RAW-Dual [2]; [6],1.02
same,NF-kB SEAP reporter activity,RAW-Dual [2]; [7],0.761
same,NF-kB SEAP reporter activity,RAW-Dual [2]; [8],0.956
CC(=O)OC1CC2CCC3C(CCC4(C)C3CC([N+]3(C)CCCCC3)C4OC(C)=O)C2(C)CC1N1CCCCC1 (centres undefined),NF-kB SEAP reporter activity,RAW-Dual [1]; [4],0.939
same,NF-kB SEAP reporter activity,RAW-Dual [1]; [5],0.965
CC(=O)OC1CC2CCC3C(CCC4(C)C3CC([N+]3(C)CCCCC3)C4OC(C)=O)C2(C)CC1N1CCCCC1 (centres undefined) (library stock concentration (final ~1000-fold dilution): 10 mM),NF-kB SEAP reporter activity,RAW-Dual [2]; agonist: LPS (TLR4) 0.1 ug/mL,1.04
same,NF-kB SEAP reporter activity,RAW-Dual [2]; [6],1.02
same,NF-kB SEAP reporter activity,RAW-Dual [2]; [7],0.945
same,NF-kB SEAP reporter activity,RAW-Dual [2]; [8],1.01
